Some test systems named below: NCI/ADR-RES ovarian; T-47D breast; BT-549 breast; MDA-MB-435 melanoma; SW-620 colon; MCF7 breast; HCT-116 colon; HCC-2998 colon; KM12 colon.
Common to all, as to assay: NCI-60 one-dose screen, 48 h (100 = growth as untreated, 0 = no growth, -100 = all killed)
Conditions in all cases: 10 µM unless noted

The panel holds about 83,000 compounds, 20% with a hit somewhere; the sample as a whole holds those more often.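 Single-dose data. Exposure time 48 hours. Values below 10 considered active.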 Unmarked numbers belong to inactive results. The source made the active and inactive calls.

On to `COC(=O)[C@@H](C)C[C@H](Cc1ccccc1)NC(=O)c1csc([C@@H](C[C@H](C(C)C)N(C)C(=O)C2(NC(=O)[C@H]3CCCCN3C)CC2)OC(C)=O)n1`, for which the growth in the experiment with NCI/ADR-RES ovarian was 61.8%; in the experiment on T-47D breast, 51.5%; in the experiment with BT-549 breast, 12.8%; in the experiment with MDA-MB-435 melanoma it was -28.8% (active); in the experiment with SW-620 colon, 22.2%; with MCF7 breast, 18.9%. The growth in the experiment on HCT-116 colon was 0.459% (active); in the experiment with HCC-2998 colon it was -2.95% (active); in the experiment on KM12 colon, 5.25% (active).

`CNC(=O)Oc1ccc2c(c1)OCO2`: the growth in the experiment on NCI/ADR-RES ovarian is 109%; with T-47D breast it was 99.9%; with BT-549 breast it was 97.1%; with MDA-MB-435 melanoma, 103%; with SW-620 colon, 107%; in the experiment on MCF7 breast it was 95.7%. Further, the results for the growth in the experiment on HCT-116 colon, with HCC-2998 colon and in the experiment with KM12 colon were 111%, 106% and 101%, respectively.

`N#C[S-].[Au+].c1ccc(CN2[CH-]N(Cc3ccccc3)C(c3ccccc3)=C2c2ccccc2)cc1`: the growth was 59.8% with NCI/ADR-RES ovarian; 7.11% (active) in the experiment on T-47D breast; 23.4% with BT-549 breast; 13.3% with MDA-MB-435 melanoma; 17.9% in the experiment on SW-620 colon; 4.87% (active) with MCF7 breast. For the same molecule, the growth with HCT-116 colon was 8.06% (active); with HCC-2998 colon, 30.9%; in the experiment with KM12 colon, 14.2%.

With `O=C(CCCCCCC(=O)Nc1ccc(N(CCCl)CCCl)cc1)NO`, the growth in the experiment with NCI/ADR-RES ovarian was 64.6%; with T-47D breast it was -8.98% (active); with BT-549 breast, 58.9%; in the experiment with MDA-MB-435 melanoma it was 45.1%; with SW-620 colon, 33.2%; in the experiment on MCF7 breast it was 9.37% (active). For the same molecule, the figures for the growth in the experiment with HCT-116 colon, in the experiment with HCC-2998 colon and in the experiment with KM12 colon were 36.1%, 52.1% and 63%, respectively.

For `CC12CCC3C(C=CC4=C(N)C(=O)CCC43C)C1CCC2=O` (stereo unspecified), the growth with NCI/ADR-RES ovarian is 68.7%; in the experiment with T-47D breast, 73.7%; in the experiment on BT-549 breast it was 82.6%; with MDA-MB-435 melanoma, 113%; with SW-620 colon, 15.4%; in the experiment with MCF7 breast, -16% (active). Further, the growth in the experiment on HCT-116 colon is 6.15% (active); in the experiment with HCC-2998 colon, 96%; in the experiment with KM12 colon it was 39.5%.

On to `O=C(CCl)c1ccc([N+](=O)[O-])o1`, for which the growth in the experiment with NCI/ADR-RES ovarian was -49.5% (active); in the experiment on T-47D breast, -53.5% (active); in the experiment on BT-549 breast, 44.3%; with MDA-MB-435 melanoma, -4.26% (active); in the experiment on SW-620 colon, -97% (active); in the experiment with MCF7 breast, 18.6%. Moreover, the growth in the experiment on HCT-116 colon is -100% (active); in the experiment with HCC-2998 colon, 31.1%; with KM12 colon, -21.2% (active).

For `CC(=O)OC1CCC2(C)C(CCC3C2CC(=O)C2(C)C3CC(Sc3ccc(N(CCCl)CCCl)cc3)C2C(C)=O)C1` (stereo unspecified), the growth was 74.7% in the experiment with NCI/ADR-RES ovarian; 66.7% with T-47D breast; 80.8% in the experiment on BT-549 breast; 105% in the experiment on MDA-MB-435 melanoma; 68.4% with SW-620 colon; 74.2% in the experiment with MCF7 breast. Also, the growth in the experiment on HCT-116 colon is 72%; in the experiment on HCC-2998 colon it was 87.2%; in the experiment on KM12 colon it was 32.6%.

On to `COc1ccc(/C=C\c2cc(OC)c(OC)c(OC)c2)cc1OCC(=O)Nc1nc2ccc(F)cc2s1`, for which the growth was 20.2% in the experiment on NCI/ADR-RES ovarian; 38.3% with T-47D breast; 53.7% with BT-549 breast; 15.5% in the experiment with MDA-MB-435 melanoma; 42.4% in the experiment with SW-620 colon; 17.1% in the experiment with MCF7 breast. Further, the growth in the experiment with HCT-116 colon was 17.5%; in the experiment on HCC-2998 colon it was 72%; in the experiment on KM12 colon, 42.1%.

With `COc1cccc2c1c(C(=O)c1ccco1)cn2Cc1ccc(F)cc1`, the growth is 104% in the experiment with NCI/ADR-RES ovarian; 97.2% in the experiment on T-47D breast; 116% with BT-549 breast; 148% in the experiment on MDA-MB-435 melanoma; 109% in the experiment with SW-620 colon; 99.6% in the experiment with MCF7 breast. Also, the growth in the experiment on HCT-116 colon was 111%; in the experiment on HCC-2998 colon, 102%; in the experiment with KM12 colon it was 116%.

On to `O=C(CC1(O)C(=O)N(Cc2ccccc2)c2ccccc21)c1ccc(C(=O)NCC2CCC3(CC2)OOC2(CCCCC2)OO3)cc1` (stereo unspecified), for which the growth was -47.1% (active) in the experiment on NCI/ADR-RES ovarian; -39.1% (active) with T-47D breast; -31.1% (active) in the experiment with BT-549 breast; -86.5% (active) in the experiment on MDA-MB-435 melanoma; 6.2% (active) in the experiment with SW-620 colon; 9.78% (active) in the experiment with MCF7 breast. Also, the growth in the experiment on HCT-116 colon was 15.5%; with HCC-2998 colon, 73.4%; in the experiment with KM12 colon, -73.9% (active).

On to `COc1ccc(/C=C\c2cc(OC)c(OC)c(OC)c2)cc1NC(=O)/C=C/c1ccc(OC)c(OC)c1`, for which the growth in the experiment with NCI/ADR-RES ovarian is -8.84% (active); with T-47D breast it was 40.2%; in the experiment on BT-549 breast, 39.1%; with MDA-MB-435 melanoma, -51.4% (active); in the experiment on SW-620 colon, 39.2%; in the experiment with MCF7 breast, 21.3%. In addition, the growth is 25% in the experiment on HCT-116 colon, -3.07% (active) in the experiment with HCC-2998 colon and 27.3% with KM12 colon.

In the case of `CC(=O)C(c1c(O)c2ccccc2oc1=O)c1cc(=O)oc2c1ccc1ccccc12` (stereo unspecified), the growth with NCI/ADR-RES ovarian is 99.6%; in the experiment with T-47D breast it was 84.3%; in the experiment on BT-549 breast, 87.9%; in the experiment on MDA-MB-435 melanoma, 103%; in the experiment on SW-620 colon, 99%; in the experiment with MCF7 breast, 91.3%. Further, the growth in the experiment on HCT-116 colon is 92.3%; in the experiment with HCC-2998 colon, 104%; in the experiment with KM12 colon it was 109%.

With `C#Cc1ccc2c(c1)C(c1ccccc1)=NCC(=O)N2C`, the growth in the experiment with NCI/ADR-RES ovarian is 17.1%; in the experiment with T-47D breast it was 51.6%; with BT-549 breast it was 45.2%; with MDA-MB-435 melanoma, 11.4%; with SW-620 colon it was 30.6%; with MCF7 breast, 18.4%. The values for the growth in the experiment with HCT-116 colon, in the experiment on HCC-2998 colon and with KM12 colon were 18.9%, 70.5% and 28.8%, respectively.

In the case of `COc1ccc(S(=O)(=O)Nc2c(/C=C\c3cc(OC)c(OC)c(OC)c3)ccc(OC)c2O)cc1OC`, the growth with NCI/ADR-RES ovarian is 2.42% (active); with T-47D breast it was 100%; in the experiment on BT-549 breast it was 20.7%; with MDA-MB-435 melanoma it was -52% (active); in the experiment on SW-620 colon it was 22.6%; with MCF7 breast, 15.7%. Besides, the growth in the experiment on HCT-116 colon is 12.6%; in the experiment on HCC-2998 colon, 22.6%; in the experiment with KM12 colon, 4.9% (active).

The values are drawn from PubChem BioAssay (NCI).
